From the supplement of paper PMC10338343
± gives the standard deviation.

Key:
[1] = test system: MILI (PIWIL2) piRISC loaded with L1MC piRNA (26 nt); assay: pre-steady-state target cleavage rate (min^-1); guide: L1MC piRNA 5'p-UAACUAAAUACUAUGCAAGCUGUAGG; higher = faster piRNA-guided slicing of the target
Procedure, shortened: (§1)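 Using HEPES–potassium acetate buffer at 33 °C, 1 nM active affinity-purified piRISC with a single synthetic guide was mixed with 0.1 nM transcribed, DNA-blocked target RNA library for 0–8 or 0–960 min, with or without 500 nM GTSF1 partner protein. Uncleaved targets were sequenced and normalised to depth and to weakly complementary targets, and three trials were pooled with k3 capped at 0.0001 min^-1. A burst-and-steady-state fit gave the pre-steady-state cleavage rate.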

[2] = test system: EfPiwi piRISC loaded with L1MC piRNA (26 nt); assay: pre-steady-state target cleavage rate (min^-1); auxiliary factor: 500 nM Ephydatia muelleri Gtsf1; guide: L1MC piRNA 5'p-UAACUAAAUACUAUGCAAGCUGUAGG; MIWI and MILI are mouse PIWI proteins and EfPiwi is from a freshwater sponge; tags in brackets are library labels; higher = faster piRNA-guided slicing of the target
Procedure, shortened: as §1

[3] = auxiliary factor: 500 nM mouse GTSF1
[4] = auxiliary factor: none (no GTSF1)

## UCCUGGUACAGUCUUGCAUAGUAUUUAGUUA
[1]; [3]
  pre-steady-state target cleavage rate: 0.254 ± 0.033
[1]; [4]
  pre-steady-state target cleavage rate: 0.0122 ± 0.0047

## UCCUCCUUCAGCUUGCAUAGUAUUUAGAUA
[1]; [3]
  pre-steady-state target cleavage rate: 0.157 ± 0.022
[1]; [4]
  pre-steady-state target cleavage rate: 0.00242 ± 0.0024

## UCCUGGAUGUCGAAGCAUAGUAUUUAGUGA
[1]; [3]
  pre-steady-state target cleavage rate: 0.0495 ± 0.015
[1]; [4]
  pre-steady-state target cleavage rate: 0.00324 ± 0.0026

## UCCUGGAUGUCGAUGCAUAGUAUUUAGGUUA
[1]; [3]
  pre-steady-state target cleavage rate: 0.0911 ± 0.016
[1]; [4]
  pre-steady-state target cleavage rate: 0.00466 ± 0.0031

## UCCUGGAUGUCGAUGCAUGGUAUUUAGUUA
[1]; [3]
  pre-steady-state target cleavage rate: 0.0229 ± 0.0078
[1]; [4]
  pre-steady-state target cleavage rate: 0.00372 ± 0.0028

## UCCUGGUACAGCAUGGAUAGUAUUUAGUUA
[1]; [3]
  pre-steady-state target cleavage rate: 0.197 ± 0.019
[1]; [4]
  pre-steady-state target cleavage rate: 0.0172 ± 0.0046

## UCCUGCUACAGGUUGGAUAGUAUUUAGUUA
[1]; [3]
  pre-steady-state target cleavage rate: 0.204 ± 0.018
[1]; [4]
  pre-steady-state target cleavage rate: 0.00926 ± 0.0025

## UCCUGGAUGUCGUUGCAUAGUAUUAUAGUUA
[1]; [3]
  pre-steady-state target cleavage rate: 0.173 ± 0.03
[1]; [4]
  pre-steady-state target cleavage rate: 0.00429 ± 0.0034

## UCCUGGAUCAGGAUGCAUAGUAUUUAGUAA
[1]; [3]
  pre-steady-state target cleavage rate: 0.128 ± 0.012
[1]; [4]
  pre-steady-state target cleavage rate: 0.00364 ± 0.002

## UCCUGGAUGUCCUUUCAUAGUAUUUAGUUA
[1]; [3]
  pre-steady-state target cleavage rate: 0.0723 ± 0.011
[1]; [4]
  pre-steady-state target cleavage rate: 0.00458 ± 0.0022

## UCCUGGAACAGCAUGCAUAGUAAUUAGUUA
[1]; [3]
  pre-steady-state target cleavage rate: 0.225 ± 0.017
[1]; [4]
  pre-steady-state target cleavage rate: 0.00873 ± 0.0024
[2]
  pre-steady-state target cleavage rate: 0.0139 ± 0.0048

## UCCUCCACAGCUUGCAUAGUAUUUAGUUA
[1]; [3]
  pre-steady-state target cleavage rate: 0.248 ± 0.014
[1]; [4]
  pre-steady-state target cleavage rate: 0.00686 ± 0.0018
[2]
  pre-steady-state target cleavage rate: 0.0564 ± 0.018

## UCCUGCUACUGCUAGCAUAGUAUUUAGUUA
[1]; [3]
  pre-steady-state target cleavage rate: 0.253 ± 0.017
[1]; [4]
  pre-steady-state target cleavage rate: 0.0054 ± 0.0023
[2]
  pre-steady-state target cleavage rate: 0.0129 ± 0.0034

## UCCUGGUUGAGCUUGCAUAGUAUUUAGUUA
[1]; [3]
  pre-steady-state target cleavage rate: 0.179 ± 0.017
[1]; [4]
  pre-steady-state target cleavage rate: 0.0113 ± 0.0033
[2]
  pre-steady-state target cleavage rate: 0.0176 ± 0.0053

## UCCUGGUACGGCUUGCAUAGUAUUUAGUUA
[1]; [3]
  pre-steady-state target cleavage rate: 0.195 ± 0.03
[1]; [4]
  pre-steady-state target cleavage rate: 0.0133 ± 0.0047
[2]
  pre-steady-state target cleavage rate: 0.00921 ± 0.0043

## UCCUGGAACAGCUUGCAUAGUAUUUAGUCA
[1]; [3]
  pre-steady-state target cleavage rate: 0.224 ± 0.024
[1]; [4]
  pre-steady-state target cleavage rate: 0.00732 ± 0.0022
[2]
  pre-steady-state target cleavage rate: 0.0042 ± 0.0024

## UCCUGCUUCAGCUUGCAUAGUAUUUACUUA
[1]; [3]
  pre-steady-state target cleavage rate: 0.116 ± 0.021
[1]; [4]
  pre-steady-state target cleavage rate: 0.00294 ± 0.0023
[2]
  pre-steady-state target cleavage rate: 0.00411 ± 0.0037

## UCCUGCUACUGCUUGGAUAGUAUUUAGUUA
[1]; [3]
  pre-steady-state target cleavage rate: 0.221 ± 0.016
[1]; [4]
  pre-steady-state target cleavage rate: 0.00763 ± 0.0018
[2]
  pre-steady-state target cleavage rate: 0.0111 ± 0.0029

## UCCUGGAUGAGGCUUGCAUAGUAUUUAGUUA
[1]; [3]
  pre-steady-state target cleavage rate: 0.186 ± 0.018
[1]; [4]
  pre-steady-state target cleavage rate: 0.0125 ± 0.0036
[2]
  pre-steady-state target cleavage rate: 0.0185 ± 0.0065

## UCCUCCUACAGCUUGCAUAGUAUUUAUGUUA
[1]; [3]
  pre-steady-state target cleavage rate: 0.162 ± 0.023
[1]; [4]
  pre-steady-state target cleavage rate: 0.00611 ± 0.0025
[2]
  pre-steady-state target cleavage rate: 0.00546 ± 0.0027

## UCCUGGUACAGCAUGCAUACUAUUUAGUUA
[1]; [3]
  pre-steady-state target cleavage rate: 0.139 ± 0.031
[1]; [4]
  pre-steady-state target cleavage rate: 0.00694 ± 0.003
[2]
  pre-steady-state target cleavage rate: 0.00483 ± 0.0019

## UCCUGCUACAGGUUGCAUACUAUUUAGUUA
[1]; [3]
  pre-steady-state target cleavage rate: 0.0385 ± 0.0068
[1]; [4]
  pre-steady-state target cleavage rate: 0.00412 ± 0.002
[2]
  pre-steady-state target cleavage rate: 0.00621 ± 0.0019

## UCCUGGAUGUGCUUUCAUAGUAUUUAGUUA
[1]; [3]
  pre-steady-state target cleavage rate: 0.126 ± 0.018
[1]; [4]
  pre-steady-state target cleavage rate: 0.00919 ± 0.0024
[2]
  pre-steady-state target cleavage rate: 0.0041 ± 0.0024

## UCCUGGUACAAGCUUGCAUAGUAUUUAGUUA
[1]; [3]
  pre-steady-state target cleavage rate: 0.196 ± 0.024
[1]; [4]
  pre-steady-state target cleavage rate: 0.0121 ± 0.0042
[2]
  pre-steady-state target cleavage rate: 0.0481 ± 0.014

## UCCUCUACAGCUUGCAUAGUAUUUAGUUA
[1]; [3]
  pre-steady-state target cleavage rate: 0.31 ± 0.013
[1]; [4]
  pre-steady-state target cleavage rate: 0.00953 ± 0.0028
[2]
  pre-steady-state target cleavage rate: 0.183 ± 0.045

## UCCUGCUACACGAUGCAUAGUAUUUAGUAA
[1]; [3]
  pre-steady-state target cleavage rate: 0.257 ± 0.032
[1]; [4]
  pre-steady-state target cleavage rate: 0.00703 ± 0.0026
[2]
  pre-steady-state target cleavage rate: 0.00352 ± 0.0024

## UCCUGGAACGCUUGCAUAGUAUUUAGUUA
[1]; [3]
  pre-steady-state target cleavage rate: 0.239 ± 0.015
[1]; [4]
  pre-steady-state target cleavage rate: 0.00644 ± 0.0019
[2]
  pre-steady-state target cleavage rate: 0.0259 ± 0.0076

## UCCUGGAUCAGCUUGCAAAGUUUUUAGUUA
[1]; [3]
  pre-steady-state target cleavage rate: 0.00906 ± 0.0052
[1]; [4]
  pre-steady-state target cleavage rate: 0.0042 ± 0.0022
[2]
  pre-steady-state target cleavage rate: 0.00491 ± 0.0036

## UCCUCCUACAGCAUGCUUAGUAUUUAGUUA
[1]; [3]
  pre-steady-state target cleavage rate: 0.206 ± 0.015
[1]; [4]
  pre-steady-state target cleavage rate: 0.00645 ± 0.0024
[2]
  pre-steady-state target cleavage rate: 0.0116 ± 0.0032

## UCCUGGAACAGCUUGCACAGUAUUUAGUUA
[1]; [3]
  pre-steady-state target cleavage rate: 0.169 ± 0.014
[1]; [4]
  pre-steady-state target cleavage rate: 0.0128 ± 0.003
[2]
  pre-steady-state target cleavage rate: 0.0589 ± 0.015

## UCCUGGAUGUCCUUGCUUAGUAUUUAGUUA
[1]; [3]
  pre-steady-state target cleavage rate: 0.0537 ± 0.0095
[1]; [4]
  pre-steady-state target cleavage rate: 0.00574 ± 0.0022
[2]
  pre-steady-state target cleavage rate: 0.00568 ± 0.0037

## UCCUGCUGCAGCUUGCAUAGUAUUUAGUUA
[1]; [3]
  pre-steady-state target cleavage rate: 0.331 ± 0.024
[1]; [4]
  pre-steady-state target cleavage rate: 0.00762 ± 0.0024
[2]
  pre-steady-state target cleavage rate: 0.0729 ± 0.016

## UCCUGGUACUGCUUGCAUAGUAAUUAGUUA
[1]; [3]
  pre-steady-state target cleavage rate: 0.169 ± 0.031
[1]; [4]
  pre-steady-state target cleavage rate: 0.00575 ± 0.0025
[2]
  pre-steady-state target cleavage rate: 0.114 ± 0.043

## UCCUGGAACAGGAAGCAUAGUAUUUAGUUA
[1]; [3]
  pre-steady-state target cleavage rate: 0.199 ± 0.016
[1]; [4]
  pre-steady-state target cleavage rate: 0.00491 ± 0.0024
[2]
  pre-steady-state target cleavage rate: 0.00471 ± 0.002

## UCCUGGAACAUCUUGCAUAGUAUUUAGUUA
[1]; [3]
  pre-steady-state target cleavage rate: 0.244 ± 0.013
[1]; [4]
  pre-steady-state target cleavage rate: 0.0108 ± 0.0028
[2]
  pre-steady-state target cleavage rate: 0.0653 ± 0.016

## UCCUGGAUCAGCUUGCAUAGUAUUUAGAUUA
[1]; [3]
  pre-steady-state target cleavage rate: 0.0478 ± 0.011
[1]; [4]
  pre-steady-state target cleavage rate: 0.00315 ± 0.0026
[2]
  pre-steady-state target cleavage rate: 0.00483 ± 0.0016

## UCCUGCUACAGCUUCGCAUAGUAUUUAGUUA
[1]; [3]
  pre-steady-state target cleavage rate: 0.268 ± 0.019
[1]; [4]
  pre-steady-state target cleavage rate: 0.00637 ± 0.0021
[2]
  pre-steady-state target cleavage rate: 0.0225 ± 0.0071

## UCCUCCUACAGCUUGGAUAGUAUUUUGUUA
[1]; [3]
  pre-steady-state target cleavage rate: 0.164 ± 0.028
[1]; [4]
  pre-steady-state target cleavage rate: 0.00424 ± 0.0026
[2]
  pre-steady-state target cleavage rate: 0.00565 ± 0.0022

## UCCUCCUACAGCUUGCAUAGUGUUUAGUUA
[1]; [3]
  pre-steady-state target cleavage rate: 0.211 ± 0.017
[1]; [4]
  pre-steady-state target cleavage rate: 0.00543 ± 0.0025
[2]
  pre-steady-state target cleavage rate: 0.0149 ± 0.0041

## UCCUCCUACAGGUUGCAAAGUAUUUAGUUA
[1]; [3]
  pre-steady-state target cleavage rate: 0.142 ± 0.0086
[1]; [4]
  pre-steady-state target cleavage rate: 0.00921 ± 0.002
[2]
  pre-steady-state target cleavage rate: 0.0547 ± 0.011

## UCCUGCUACAGCAUGCAUAGUAUUUUGUUA
[1]; [3]
  pre-steady-state target cleavage rate: 0.167 ± 0.029
[1]; [4]
  pre-steady-state target cleavage rate: 0.00333 ± 0.0032
[2]
  pre-steady-state target cleavage rate: 0.00422 ± 0.002

## UCCUGCUACAGCUUGCAAUGUAUUUAGUUA
[1]; [3]
  pre-steady-state target cleavage rate: 0.0986 ± 0.014
[1]; [4]
  pre-steady-state target cleavage rate: 0.00809 ± 0.002
[2]
  pre-steady-state target cleavage rate: 0.00312 ± 0.0024

## UCCUGCUAGAGCUUGCAUAGUAAUUAGUUA
[1]; [3]
  pre-steady-state target cleavage rate: 0.19 ± 0.02
[1]; [4]
  pre-steady-state target cleavage rate: 0.00448 ± 0.0023
[2]
  pre-steady-state target cleavage rate: 0.00471 ± 0.0019

## UCCUGGUACUGCUUGCAAAGUAUUUAGUUA
[1]; [3]
  pre-steady-state target cleavage rate: 0.0806 ± 0.01
[1]; [4]
  pre-steady-state target cleavage rate: 0.00779 ± 0.0021
[2]
  pre-steady-state target cleavage rate: 0.0752 ± 0.027

## UCCUCCUACAGCUUGGUUAGUAUUUAGUUA
[1]; [3]
  pre-steady-state target cleavage rate: 0.269 ± 0.016
[1]; [4]
  pre-steady-state target cleavage rate: 0.00996 ± 0.0021
[2]
  pre-steady-state target cleavage rate: 0.0149 ± 0.006

## UCCUGGAAAAGCUUGCAUAGUAUUUAGUUA
[1]; [3]
  pre-steady-state target cleavage rate: 0.249 ± 0.019
[1]; [4]
  pre-steady-state target cleavage rate: 0.00809 ± 0.0029
[2]
  pre-steady-state target cleavage rate: 0.0119 ± 0.0039

## UCCUGGAUGUGCUUGCAUAGUAUUUUGUUA
[1]; [3]
  pre-steady-state target cleavage rate: 0.0696 ± 0.019
[1]; [4]
  pre-steady-state target cleavage rate: 0.00381 ± 0.0032
[2]
  pre-steady-state target cleavage rate: 0.00341 ± 0.0026
